Columns and labels:
Assay in all cases: DAPPL (digital affinity profiling via proximity ligation, sequencing); 10 mM Tris-HCl pH 7.5, 50 mM NaCl, 1 mM DTT, 4% glycerol, room temperature, 30 min; GST-TFs on glutathione beads, 16-mer random dsDNA library, 0.1% formaldehyde crosslink after washing; high values mean tight binding
Settings in all cases: protein: recombinant; tags: N-terminal GST; dsDNA, one strand shown
FLI1 = biological target: T1, FLI1 (Homo sapiens, UniProt Q01543 1-452)
T1 sequence: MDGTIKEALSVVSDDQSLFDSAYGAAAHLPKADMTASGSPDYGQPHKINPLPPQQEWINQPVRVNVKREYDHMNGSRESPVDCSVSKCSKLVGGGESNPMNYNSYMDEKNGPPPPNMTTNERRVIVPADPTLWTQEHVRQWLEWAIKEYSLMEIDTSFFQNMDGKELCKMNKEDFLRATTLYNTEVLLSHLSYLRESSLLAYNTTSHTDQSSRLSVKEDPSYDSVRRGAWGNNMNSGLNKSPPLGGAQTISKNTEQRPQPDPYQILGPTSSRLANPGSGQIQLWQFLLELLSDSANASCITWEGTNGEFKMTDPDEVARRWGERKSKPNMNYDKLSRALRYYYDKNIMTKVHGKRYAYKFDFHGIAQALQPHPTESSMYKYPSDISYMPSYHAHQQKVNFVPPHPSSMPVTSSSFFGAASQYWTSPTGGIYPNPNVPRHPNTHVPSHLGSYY
In short: (§1)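 Binding signal is defined as a hexamer's read frequency for one factor over its frequency for the tag-only sample. To obtain reads, GST-fused human transcription factors were expressed in yeast, captured on glutathione beads, barcoded with DNA and pooled with that sample. Pools met 200 nmole of a 16-mer random double-stranded DNA library in Tris/NaCl/DTT/glycerol buffer for 30 min at room temperature before washing, 0.1% formaldehyde crosslinking, proximity ligation (BsaI/T4 ligase, 1 h, 37 °C), PCR and Illumina NextSeq500 sequencing.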

ELK1 = biological target: T2, ELK1 (Homo sapiens, UniProt P19419 1-428)
T2 sequence: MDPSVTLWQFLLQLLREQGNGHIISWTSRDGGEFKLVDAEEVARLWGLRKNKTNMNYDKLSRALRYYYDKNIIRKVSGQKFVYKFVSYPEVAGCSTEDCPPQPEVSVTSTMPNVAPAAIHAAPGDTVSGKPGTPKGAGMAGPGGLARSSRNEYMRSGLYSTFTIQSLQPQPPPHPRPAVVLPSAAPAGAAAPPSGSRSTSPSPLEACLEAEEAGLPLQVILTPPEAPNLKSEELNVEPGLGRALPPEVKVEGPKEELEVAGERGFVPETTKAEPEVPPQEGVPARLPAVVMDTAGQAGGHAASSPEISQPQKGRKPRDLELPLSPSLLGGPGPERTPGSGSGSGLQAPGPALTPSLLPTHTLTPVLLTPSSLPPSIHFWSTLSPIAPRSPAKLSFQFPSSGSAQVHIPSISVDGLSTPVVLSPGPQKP
In short: as §1

GABPA = biological target: T3, GABPA (Homo sapiens, UniProt Q06546 1-454)
T3 sequence: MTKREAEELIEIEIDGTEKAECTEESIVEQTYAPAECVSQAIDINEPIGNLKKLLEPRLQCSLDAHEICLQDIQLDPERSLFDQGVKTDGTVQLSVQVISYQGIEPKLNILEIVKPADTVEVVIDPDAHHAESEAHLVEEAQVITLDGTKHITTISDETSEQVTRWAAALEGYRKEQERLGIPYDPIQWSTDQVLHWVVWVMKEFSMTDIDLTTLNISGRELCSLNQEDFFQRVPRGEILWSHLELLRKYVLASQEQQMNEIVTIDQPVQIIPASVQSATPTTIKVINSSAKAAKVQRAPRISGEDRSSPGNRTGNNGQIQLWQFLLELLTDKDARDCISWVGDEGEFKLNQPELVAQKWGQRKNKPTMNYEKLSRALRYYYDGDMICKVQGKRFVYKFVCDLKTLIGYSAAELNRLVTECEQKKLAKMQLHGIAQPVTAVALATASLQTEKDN
In short: as §1

ERG = biological target: T4, ERG (Homo sapiens, UniProt P11308 1-479)
T4 sequence: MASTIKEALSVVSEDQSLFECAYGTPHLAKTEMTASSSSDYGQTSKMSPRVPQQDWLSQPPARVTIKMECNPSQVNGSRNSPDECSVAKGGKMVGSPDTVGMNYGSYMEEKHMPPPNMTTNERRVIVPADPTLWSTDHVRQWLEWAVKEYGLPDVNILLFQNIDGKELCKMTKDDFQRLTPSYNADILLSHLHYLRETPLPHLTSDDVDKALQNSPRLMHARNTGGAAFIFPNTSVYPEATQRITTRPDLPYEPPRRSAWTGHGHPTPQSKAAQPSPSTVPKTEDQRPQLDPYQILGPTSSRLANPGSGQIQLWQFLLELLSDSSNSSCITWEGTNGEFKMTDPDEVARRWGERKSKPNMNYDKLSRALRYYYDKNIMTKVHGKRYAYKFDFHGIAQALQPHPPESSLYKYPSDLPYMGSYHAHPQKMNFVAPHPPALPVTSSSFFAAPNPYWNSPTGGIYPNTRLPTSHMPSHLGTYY
In short: as §1

ELF1 = ELF1 (Homo sapiens, UniProt P32519 1-619)
ELF1, sequence (P32519 whole entry): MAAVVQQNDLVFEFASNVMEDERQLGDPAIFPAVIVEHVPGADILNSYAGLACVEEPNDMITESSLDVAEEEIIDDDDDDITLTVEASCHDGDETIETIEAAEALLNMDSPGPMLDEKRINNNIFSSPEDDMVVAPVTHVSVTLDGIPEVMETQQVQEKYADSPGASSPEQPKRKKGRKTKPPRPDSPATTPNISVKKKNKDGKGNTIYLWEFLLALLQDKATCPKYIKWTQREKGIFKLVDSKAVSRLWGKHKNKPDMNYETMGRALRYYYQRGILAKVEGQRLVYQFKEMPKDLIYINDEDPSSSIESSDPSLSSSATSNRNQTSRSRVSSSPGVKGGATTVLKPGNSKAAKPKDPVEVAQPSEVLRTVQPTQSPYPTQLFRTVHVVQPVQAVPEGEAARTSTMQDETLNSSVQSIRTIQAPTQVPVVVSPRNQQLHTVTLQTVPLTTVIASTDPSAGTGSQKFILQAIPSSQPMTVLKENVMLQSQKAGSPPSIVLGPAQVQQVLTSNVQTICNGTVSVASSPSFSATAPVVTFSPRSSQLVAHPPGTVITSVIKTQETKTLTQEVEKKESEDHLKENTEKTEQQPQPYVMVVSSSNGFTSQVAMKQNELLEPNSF
In short: as §1

EHF = biological target: T5, EHF (Homo sapiens, UniProt Q9NZC4 1-300)
T5 sequence: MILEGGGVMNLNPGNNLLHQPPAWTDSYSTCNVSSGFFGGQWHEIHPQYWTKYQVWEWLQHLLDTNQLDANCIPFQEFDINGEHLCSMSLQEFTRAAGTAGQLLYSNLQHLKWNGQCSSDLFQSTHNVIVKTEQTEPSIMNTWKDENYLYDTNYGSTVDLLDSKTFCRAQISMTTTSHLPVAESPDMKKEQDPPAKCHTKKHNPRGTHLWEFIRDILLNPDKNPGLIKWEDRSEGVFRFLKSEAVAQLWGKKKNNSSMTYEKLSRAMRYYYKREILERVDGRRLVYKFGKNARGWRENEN
In short: as §1

SPI1 = SPI1 (Homo sapiens, UniProt P17947 1-270)
In short: as §1

SPIB = SPIB (Homo sapiens, UniProt Q01892 1-262)
SPIB, sequence (Q01892 whole entry): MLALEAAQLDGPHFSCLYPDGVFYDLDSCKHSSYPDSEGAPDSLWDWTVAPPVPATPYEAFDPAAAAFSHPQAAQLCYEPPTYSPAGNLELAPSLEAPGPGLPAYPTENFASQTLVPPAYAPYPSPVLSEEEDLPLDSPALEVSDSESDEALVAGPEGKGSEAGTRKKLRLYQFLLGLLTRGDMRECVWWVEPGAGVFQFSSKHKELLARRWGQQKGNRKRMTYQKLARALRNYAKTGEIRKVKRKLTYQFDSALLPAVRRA
In short: as §1

ELK3 = biological target: T6, ELK3 (Homo sapiens, UniProt P41970 1-407)
T6 sequence: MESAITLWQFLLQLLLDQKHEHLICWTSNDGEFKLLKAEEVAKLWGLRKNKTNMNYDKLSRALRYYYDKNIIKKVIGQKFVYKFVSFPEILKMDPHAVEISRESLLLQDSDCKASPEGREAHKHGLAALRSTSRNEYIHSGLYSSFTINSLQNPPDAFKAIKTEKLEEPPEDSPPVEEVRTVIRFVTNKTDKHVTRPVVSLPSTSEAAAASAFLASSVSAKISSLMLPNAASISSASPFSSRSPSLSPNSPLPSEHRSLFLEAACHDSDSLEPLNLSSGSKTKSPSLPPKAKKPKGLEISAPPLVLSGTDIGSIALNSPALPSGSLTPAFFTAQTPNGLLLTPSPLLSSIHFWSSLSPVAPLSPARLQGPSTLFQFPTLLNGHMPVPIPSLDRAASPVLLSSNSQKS
In short: as §1

FEV = biological target: T7, FEV (Homo sapiens, UniProt Q99581 1-238)
T7 sequence: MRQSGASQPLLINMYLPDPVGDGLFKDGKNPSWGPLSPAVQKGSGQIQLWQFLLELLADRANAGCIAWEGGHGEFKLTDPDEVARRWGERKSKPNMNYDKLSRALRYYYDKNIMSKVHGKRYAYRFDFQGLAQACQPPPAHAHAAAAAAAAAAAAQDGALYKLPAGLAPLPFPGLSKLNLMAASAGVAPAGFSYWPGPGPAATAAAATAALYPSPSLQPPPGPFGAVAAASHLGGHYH
In short: as §1

ETV5 = ETV5 (Homo sapiens, UniProt P41161 1-510)
ETV5, sequence (P41161 whole entry): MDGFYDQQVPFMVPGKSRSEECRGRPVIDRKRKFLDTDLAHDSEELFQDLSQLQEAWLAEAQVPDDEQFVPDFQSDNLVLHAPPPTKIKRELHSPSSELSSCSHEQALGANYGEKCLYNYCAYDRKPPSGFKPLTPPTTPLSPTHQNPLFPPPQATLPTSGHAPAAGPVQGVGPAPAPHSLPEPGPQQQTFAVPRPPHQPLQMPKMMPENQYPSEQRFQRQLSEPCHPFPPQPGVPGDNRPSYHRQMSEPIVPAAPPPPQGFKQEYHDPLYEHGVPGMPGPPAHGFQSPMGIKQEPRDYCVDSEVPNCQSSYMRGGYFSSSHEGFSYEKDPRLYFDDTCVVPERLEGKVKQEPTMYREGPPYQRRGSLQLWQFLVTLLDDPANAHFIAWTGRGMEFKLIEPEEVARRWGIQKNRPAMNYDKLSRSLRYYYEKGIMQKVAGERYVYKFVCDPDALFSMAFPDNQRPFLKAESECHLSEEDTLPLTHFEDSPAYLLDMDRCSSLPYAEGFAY
In short: as §1

SPIC = biological target: T8, SPIC (Homo sapiens, UniProt Q8N5J4 1-248)
T8 sequence: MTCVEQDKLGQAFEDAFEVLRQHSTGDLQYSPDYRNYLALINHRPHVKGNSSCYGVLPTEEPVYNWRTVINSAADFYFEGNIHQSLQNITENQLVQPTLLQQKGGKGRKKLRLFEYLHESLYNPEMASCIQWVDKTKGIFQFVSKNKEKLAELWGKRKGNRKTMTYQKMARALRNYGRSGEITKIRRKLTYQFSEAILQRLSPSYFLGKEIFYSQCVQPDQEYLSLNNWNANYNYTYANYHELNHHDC
In short: as §1

ELF4 = ELF4 (Homo sapiens, UniProt Q99607 1-663)
ELF4, sequence (Q99607 whole entry): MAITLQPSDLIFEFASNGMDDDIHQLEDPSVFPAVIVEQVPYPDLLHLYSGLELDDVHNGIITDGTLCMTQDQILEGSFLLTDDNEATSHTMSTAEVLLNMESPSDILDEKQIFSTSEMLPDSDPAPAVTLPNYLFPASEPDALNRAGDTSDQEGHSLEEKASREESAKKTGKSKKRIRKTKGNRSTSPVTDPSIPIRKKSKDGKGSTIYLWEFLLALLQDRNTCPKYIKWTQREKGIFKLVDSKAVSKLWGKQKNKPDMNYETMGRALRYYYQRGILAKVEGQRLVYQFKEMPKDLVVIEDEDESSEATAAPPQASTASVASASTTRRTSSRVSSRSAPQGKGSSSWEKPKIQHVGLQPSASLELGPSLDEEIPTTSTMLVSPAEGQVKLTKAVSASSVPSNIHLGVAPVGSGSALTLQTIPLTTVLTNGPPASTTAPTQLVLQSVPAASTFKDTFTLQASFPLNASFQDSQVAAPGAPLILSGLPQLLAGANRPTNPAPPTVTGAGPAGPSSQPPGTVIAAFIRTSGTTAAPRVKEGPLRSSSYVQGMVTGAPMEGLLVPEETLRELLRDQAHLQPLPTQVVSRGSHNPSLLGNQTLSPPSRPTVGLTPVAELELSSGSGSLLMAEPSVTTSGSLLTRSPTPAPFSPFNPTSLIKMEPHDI
In short: as §1

ELK4 = biological target: T9, ELK4 (Homo sapiens, UniProt P28324-2 1-405)
T9 sequence: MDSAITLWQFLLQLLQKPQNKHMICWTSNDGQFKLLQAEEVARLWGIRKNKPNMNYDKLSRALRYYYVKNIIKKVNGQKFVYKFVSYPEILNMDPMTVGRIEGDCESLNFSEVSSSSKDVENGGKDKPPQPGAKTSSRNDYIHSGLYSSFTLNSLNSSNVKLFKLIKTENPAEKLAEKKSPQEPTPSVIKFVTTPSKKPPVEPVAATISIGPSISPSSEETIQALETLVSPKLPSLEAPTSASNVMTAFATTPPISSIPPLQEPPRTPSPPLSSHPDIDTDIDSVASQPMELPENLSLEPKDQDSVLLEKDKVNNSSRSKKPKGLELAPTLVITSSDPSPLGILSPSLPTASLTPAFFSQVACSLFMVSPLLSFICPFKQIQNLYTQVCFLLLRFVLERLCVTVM
In short: as §1

ETV2 = biological target: T10, ETV2 (Homo sapiens, UniProt O00321 1-342)
T10 sequence: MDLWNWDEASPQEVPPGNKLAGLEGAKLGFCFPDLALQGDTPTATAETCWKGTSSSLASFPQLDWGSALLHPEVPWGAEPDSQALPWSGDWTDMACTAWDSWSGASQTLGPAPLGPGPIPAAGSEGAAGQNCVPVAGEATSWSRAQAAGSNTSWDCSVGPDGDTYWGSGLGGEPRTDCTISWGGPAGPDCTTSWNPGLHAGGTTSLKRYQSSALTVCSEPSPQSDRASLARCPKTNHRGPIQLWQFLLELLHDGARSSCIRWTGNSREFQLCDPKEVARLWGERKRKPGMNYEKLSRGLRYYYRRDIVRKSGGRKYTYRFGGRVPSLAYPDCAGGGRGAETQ
In short: as §1

ELF3 = biological target: T11, ELF3 (Homo sapiens, UniProt P78545 1-371)
T11 sequence: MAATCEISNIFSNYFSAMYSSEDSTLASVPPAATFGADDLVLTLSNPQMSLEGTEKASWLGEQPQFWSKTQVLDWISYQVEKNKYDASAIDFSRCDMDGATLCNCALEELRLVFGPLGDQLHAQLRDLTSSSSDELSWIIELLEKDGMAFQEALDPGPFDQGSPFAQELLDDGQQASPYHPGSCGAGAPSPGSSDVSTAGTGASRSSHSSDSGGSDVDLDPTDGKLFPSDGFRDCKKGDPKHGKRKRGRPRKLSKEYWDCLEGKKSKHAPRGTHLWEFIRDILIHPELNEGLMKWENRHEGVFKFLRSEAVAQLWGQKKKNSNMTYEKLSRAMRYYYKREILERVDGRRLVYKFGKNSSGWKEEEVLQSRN
In short: as §1

ETV1 = ETV1 (Homo sapiens, UniProt P50549 1-477)
ETV1, sequence (P50549 whole entry): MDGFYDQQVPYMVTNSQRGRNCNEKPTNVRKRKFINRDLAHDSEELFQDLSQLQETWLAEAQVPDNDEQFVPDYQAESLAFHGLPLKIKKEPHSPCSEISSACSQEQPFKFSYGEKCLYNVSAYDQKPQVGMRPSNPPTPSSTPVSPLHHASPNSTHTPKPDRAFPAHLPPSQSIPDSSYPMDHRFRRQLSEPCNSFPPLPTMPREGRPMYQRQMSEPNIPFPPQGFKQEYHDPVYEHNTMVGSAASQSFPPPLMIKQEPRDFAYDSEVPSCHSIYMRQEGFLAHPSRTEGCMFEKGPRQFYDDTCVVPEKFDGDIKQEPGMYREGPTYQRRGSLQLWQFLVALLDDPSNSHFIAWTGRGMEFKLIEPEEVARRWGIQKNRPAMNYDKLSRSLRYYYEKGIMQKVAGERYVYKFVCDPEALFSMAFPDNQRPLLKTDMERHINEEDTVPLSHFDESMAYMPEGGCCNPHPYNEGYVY
In short: as §1

| Sequence | binding signal (FLI1) | binding signal (ELK1) | binding signal (GABPA) | binding signal (ERG) | binding signal (ELF1) | binding signal (EHF) | binding signal (SPI1) | binding signal (SPIB) | binding signal (ELK3) | binding signal (FEV) | binding signal (ETV5) | binding signal (SPIC) | binding signal (ELF4) | binding signal (ELK4) | binding signal (ETV2) | binding signal (ELF3) | binding signal (ETV1) |
| --- | --- | --- | --- | --- | --- | --- | --- | --- | --- | --- | --- | --- | --- | --- | --- | --- | --- |
| CGGCAT | 1.07 fold enrichment (6-mer frequency, TF over GST control) | 1.13 fold enrichment (6-mer frequency, TF over GST control) | 1.07 fold enrichment (6-mer frequency, TF over GST control) | 1.11 fold enrichment (6-mer frequency, TF over GST control) | 1.08 fold enrichment (6-mer frequency, TF over GST control) | 1.09 fold enrichment (6-mer frequency, TF over GST control) | 1.13 fold enrichment (6-mer frequency, TF over GST control) | 1.19 fold enrichment (6-mer frequency, TF over GST control) | 1.09 fold enrichment (6-mer frequency, TF over GST control) | 1.09 fold enrichment (6-mer frequency, TF over GST control) | 1.13 fold enrichment (6-mer frequency, TF over GST control) | 1.18 fold enrichment (6-mer frequency, TF over GST control) | 1.06 fold enrichment (6-mer frequency, TF over GST control) | 1.1 fold enrichment (6-mer frequency, TF over GST control) | 1.25 fold enrichment (6-mer frequency, TF over GST control) | 1.02 fold enrichment (6-mer frequency, TF over GST control) | 1.19 fold enrichment (6-mer frequency, TF over GST control) |
| CACATC | 1.39 fold enrichment (6-mer frequency, TF over GST control) | 1.45 fold enrichment (6-mer frequency, TF over GST control) | 1.33 fold enrichment (6-mer frequency, TF over GST control) | 1.64 fold enrichment (6-mer frequency, TF over GST control) | 1.4 fold enrichment (6-mer frequency, TF over GST control) | 1.5 fold enrichment (6-mer frequency, TF over GST control) | 1.37 fold enrichment (6-mer frequency, TF over GST control) | 1.46 fold enrichment (6-mer frequency, TF over GST control) | 1.61 fold enrichment (6-mer frequency, TF over GST control) | 1.71 fold enrichment (6-mer frequency, TF over GST control) | 1.5 fold enrichment (6-mer frequency, TF over GST control) | 1.31 fold enrichment (6-mer frequency, TF over GST control) | 1.36 fold enrichment (6-mer frequency, TF over GST control) | 1.45 fold enrichment (6-mer frequency, TF over GST control) | 1.44 fold enrichment (6-mer frequency, TF over GST control) | 1.34 fold enrichment (6-mer frequency, TF over GST control) | 1.38 fold enrichment (6-mer frequency, TF over GST control) |
